# hDAT+cocaine – changed hDAT dopamine uptake under cocaine IC80, either direction, primary screen, cocaine antagonist project, cell-based, LLC-PK1 hDAT, [14C]-dopamine uptake, MLSMR; Sodium-dependent dopamine transporter (Homo sapiens), Q01959; LLC-PK1 hDAT cells, [14C]-dopamine uptake with cocaine IC80; actives deviate in either direction; B-score at 10 µM; 1.3% of 110,000 active;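 active = Z score or B-score, a plate-position-corrected score, falls beyond the plate's 99.7% confidence bounds, in either direction; inactive = both scores lie inside the 99.7% bounds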
# Target sequence (Q01959 whole entry, looked up): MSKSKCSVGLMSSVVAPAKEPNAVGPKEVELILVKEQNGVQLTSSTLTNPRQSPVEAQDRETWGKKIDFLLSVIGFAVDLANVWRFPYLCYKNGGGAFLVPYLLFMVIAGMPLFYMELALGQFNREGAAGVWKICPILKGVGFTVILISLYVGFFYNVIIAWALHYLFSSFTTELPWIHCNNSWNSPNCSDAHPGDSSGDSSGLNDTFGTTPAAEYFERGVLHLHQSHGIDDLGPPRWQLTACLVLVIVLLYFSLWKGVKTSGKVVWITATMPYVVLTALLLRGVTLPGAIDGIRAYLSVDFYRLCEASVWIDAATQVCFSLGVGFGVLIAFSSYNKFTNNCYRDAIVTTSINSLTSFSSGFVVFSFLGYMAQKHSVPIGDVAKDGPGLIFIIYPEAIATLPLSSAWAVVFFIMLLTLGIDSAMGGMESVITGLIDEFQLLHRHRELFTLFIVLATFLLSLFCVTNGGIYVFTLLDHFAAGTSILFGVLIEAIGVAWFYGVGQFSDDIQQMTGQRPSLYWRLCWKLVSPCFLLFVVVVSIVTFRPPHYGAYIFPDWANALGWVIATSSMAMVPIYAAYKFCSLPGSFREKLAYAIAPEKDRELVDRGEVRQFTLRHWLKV
# PLAP activator – PLAP enzyme activators, biochemical, luminescence, HTS; Alkaline phosphatase, placental type (Homo sapiens), P05187; purified PLAP enzyme, luminescent substrate read-out; active compounds read high; activation fold at 20 µM; 1.2% of 96,000 active; in the data active = activation fold above about 2
# PostGolgi ctrl – growth inhibition of yeast control strain, primary screen, counter-screen for post-Golgi transport modulator project; AID 738, 2007; 5% of 98,000 active; efflux-deficient yeast background strain, growth absorbance A615, 16 h; inhibition, % at 10 µM
# Cav3 T inh – Cav3.2 calcium influx blockers – cell-based, Fluo-4 calcium fluorescence, FDSS, MLSMR library, primary screen. Cav3.2-expressing cells; active compounds read low. B-score at 10 µM. 4% of 100,000 active. AID 449739, 2010;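 active = single-dose well whose peak fluorescence ratio is a statistical outlier from its plate by either plate-standardised score or position-corrected B-score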
# PostGolgi yeast – phenotypic screen on post-Golgi transport, primary screen; post-Golgi transport phenotypic cell assay; AID 739, 2007; 0.9% of 98,000 active; inhibition, % at 10 µM;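 also: yeast cells grown in 1536-well plates; yeast grown about 18 h at 30C before absorbance read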
# Numbers stand for hits; . = inactive; / = no result shown. An excerpt weighted towards active compounds, which were near 9.6% of everything screened. Rule as the data show it, unless noted: active = inhibition above about 30%; inactive = the rest.
SMILES,hDAT+cocaine,PLAP activator,PostGolgi ctrl,Cav3 T inh,PostGolgi yeast
CCCN1Cc2cccc(C(=O)Nc3ccc(CC)cc3)c2C1=O,.,.,.,.,.
N=c1n(CCN2CCCCC2)c2ccccc2n1CC(O)c1cccc(Br)c1 (stereo not given),.,2,.,.,.
O=C(CSCc1cnn(-c2ccccc2)c1-n1cccc1)NCc1ccc2c(c1)OCO2,.,/,.,-7.7,.
CN(C)CCCNCC(=O)Nc1ccccc1N1CCOCC1,-7.7,.,.,.,.
O=C(Cn1c(C(=O)NCc2ccco2)cc2sccc21)c1ccccc1,/,.,44,/,.
CCc1nc(SCC(=O)N2CCN(c3ccccc3)CC2)c2c(=O)n(C)c(=O)n(C)c2n1,.,/,/,.,/
CN1CCc2nc3sc(C(=O)C45CC6CC(CC(C6)C4)C5)c(N)c3cc2C1,/,.,95,/,100
O=C(CC(Nc1ccccc1)C(=O)O)c1ccccc1 (stereo not given),2.94,.,.,.,.
CC(C(=O)OCC(=O)Nc1ccc(S(=O)(=O)N2CCCCC2)cc1)N1C(=O)c2ccccc2C1=O (stereo not given),.,.,.,-5.7,.
FC(F)(F)c1cccc(-c2nnc(-c3ccccc3)c(N3CCOCC3)n2)c1,.,.,35,.,.
Cc1cc(C)n2[nH]c(=O)c(N=Nc3cccc(Cl)c3)c2n1,.,.,39,.,.
CCCc1cc(C(N)=O)c(NC(=O)c2cc(C)on2)s1,.,.,49,.,.
Cn1nc(-c2ccc(Cl)cc2)c2cc(C(=O)NCCN3CCOCC3)sc21,2.6,.,.,.,.
Cn1c(NCc2cccc(Br)c2)nc2ccccc21,.,.,.,.,.
CC(C)(C)c1ccc(C(=O)CC(=O)c2cc(Cl)ccc2O)cc1,.,.,.,.,.
Cc1nc(SCC(=O)c2ccccc2)n[nH]1,.,2.2,.,.,.
N#Cc1c2n(c3c(=O)n(Cc4ccc(Cl)cc4)cnc13)CCCCC2,.,.,58,/,.
O=C1OCC2=C1C(c1ccc3c(c1)OCO3)Sc1ccccc1N2 (stereo not given),.,.,.,.,.
Cn1cccc1Cc1nnc(SCC(=O)Nc2ccc3c(c2)OCCO3)n1-c1ccc(F)cc1,.,.,.,-7.7,.
O=C(Cn1c(=O)c2c(ncn2Cc2ccccc2)n(Cc2ccccc2)c1=O)N1CCc2ccccc21,.,.,.,.,.
COc1ccc(C(=O)Nc2ccc(-c3ccc(C)o3)cc2)cc1S(=O)(=O)N1CCOCC1,.,.,.,.,.
c1ccc(-c2noc(C34CC5CC(CC(C5)C3)C4)n2)nc1,.,.,.,.,.
Cc1ccc2c(c1)C(c1ccccc1)N(C(=O)c1ccc(Br)o1)CC(=O)N2 (stereo not given),/,.,.,/,.
CCS(=O)(=O)NCc1csc(C)n1,.,.,.,.,.
Cc1ccc(S(=O)(=O)n2nc(C)c(Br)c2C)c(C)c1C,.,.,48,.,.
SMILES,hDAT+cocaine,PLAP activator,PostGolgi ctrl,Cav3 T inh,PostGolgi yeast
CCOC(=O)c1sc(C)c2c1NC(C)(c1cccs1)NC2=O (stereo not given),.,.,.,.,.
CCCNC(=O)CN(c1ccc(F)cc1)S(=O)(=O)c1ccc2c(c1)OCCO2,.,.,.,.,.
N#C/C(=C\c1cccs1)Sc1nc2ccccc2s1,.,.,35,/,.
O=C1CSC(c2ccccc2F)N1c1cc(Cl)ccc1O (stereo not given),.,.,.,-3.7,.
Cc1cc(NC(=O)CSc2nc3sc4c(c3c(=O)n2C)CCCC4)no1,/,.,.,/,.
O=C(COC(=O)CN1C(=O)c2ccccc2C1=O)Nc1ccc(S(=O)(=O)N2CCCC2)cc1,.,.,.,.,.
NC(=O)c1cc2ccccc2oc1=NCc1ccccc1,.,.,.,.,.
COc1ccc(OCCSc2nnc3sc4ccccc4n23)cc1,.,.,.,.,38
CCNC(=S)Nc1ccc(Oc2ccccc2)cc1,-2.7,/,/,.,/
CON(C)c1nc(OCCNC(=O)OCc2ccc(Cl)cc2Cl)nc(N(C)C)n1,.,.,.,.,.
CC(=O)c1cc(C)ccc1OC(=O)c1ccco1,.,.,.,.,.
Cc1cccc(OCCC(=O)NCC(c2ccco2)N2CCCCC2)c1 (stereo not given),.,.,.,.,.
CC(=O)NCCCc1nc2ccccc2n1Cc1ccc(C)cc1,.,.,.,.,.
CC1Cc2cc(/C(O)=C3/C(=O)C(=O)N(CC4CCCO4)C3c3ccco3)ccc2O1 (stereo not given),.,.,.,/,.
COc1ccc(-c2n[nH]c3c2C(c2ccc(OC)c(OC)c2)N(c2ccccc2)C3=O)cc1 (stereo not given),.,2.4,.,-5.6,.
CCCc1cc(=O)[nH]c(SCC(=O)c2cc(C)n(C(C)COC)c2C)n1 (stereo not given),.,/,49,/,.
O=C(c1ccccc1)N1CCCCC(Sc2nnnn2-c2ccccc2)C1=O (stereo not given),.,/,/,.,/
CCOc1ccc(N=C2NC(=O)S/C2=C\c2ccc(N(C)C)cc2)cc1,/,.,34,/,.
CCN(CCO)Cc1csc2ccc(Br)cc12,.,.,.,.,.
O=C(CS(=O)(=O)Cc1ccccc1)Nc1ccc(S(=O)(=O)N2CCCCCC2)cc1,.,.,.,-7.1,.
CCOc1ccc(C2Sc3ccccc3NC3=C2C(=O)OC3)cc1 (stereo not given),.,.,.,-4.1,.
CC(=O)NC(c1ccco1)c1ccc2cccnc2c1O (stereo not given),.,2.7,.,.,.
O=C(Nc1ccccc1C(=O)O)c1cccc(F)c1,.,/,/,.,/
CC(Sc1nnc2c(n1)C1(C)CCC2C1(C)C)C(=O)Nc1ccccc1 (stereo not given),.,.,.,.,.
O=C1CCCN1CCCN1C(=O)N[C@@H](Cc2ccccc2)C1=O,.,.,35,.,.
SMILES,hDAT+cocaine,PLAP activator,PostGolgi ctrl,Cav3 T inh,PostGolgi yeast
COc1ccc(NC(=O)CSC2=C(C#N)C(c3ccco3)C3=C(CCCC3=O)N2)c(OC)c1 (stereo not given),-2.7,.,.,.,.
CCCc1cc(C(=O)NCC(C)C)no1,.,.,.,.,.
COC(=O)NC1CCC(CC2CCC(NC(=O)OC)CC2)CC1 (stereo not given),.,.,49,.,.
CC1(C(=O)O)Cc2ccccc2C(=O)O1 (stereo not given),.,.,.,.,.
Cc1cc(=O)n2nc(-c3ccccc3)sc2n1,-2.7,.,.,.,.
O=C(Nc1cccc(NC(=O)c2ccc(-c3ccc(Br)cc3)o2)c1)c1ccco1,.,/,/,.,/
CNC(=O)CSc1nc2nc(C)cc(C)n2n1,.,.,.,.,.

# High-throughput results from PubChem BioAssay.
